Results on 40 compounds are retold here after PubChem BioAssay.

Values without a mark were called inactive.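 Rule for the calls: active = RAM network inhibition above 8.4% in each of two replicates, 3 SD over the compound average; inconclusive = above 8.4% inhibition in only one replicate; inactive = 8.4% inhibition or less in each replicate.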

This assay is described as follows: RAM signaling pathway blockade in yeast – S. cerevisiae, Pdr1DBD-CYC8 efflux-inhibited sensitized strain, primary screen (AID 1298).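 Note: 0% = DMSO untreated cells without growth and 100% = 10 µM 1-NA-PP1 full growth; higher means more yeast growth rescued from 5-FOA killing.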 The conditions noted are these: S. cerevisiae cbk1-as DSE1-URA3 strain, 5-FOA growth OD615, 2 d; at 50 µM; active compounds read high.
As for `CCOC(=O)N1CCN(C(=O)C2CCCN(Cc3nc(-c4ccc(Cl)cc4)oc3C)C2)CC1` (stereo not given), the RAM network inhibition is 3.55%.

Take `CCCCN(C)C(=O)C(Cc1ccccc1)NS(=O)(=O)c1ccc2c(c1)CCC(=O)N2` (stereo not given): the RAM network inhibition is 6.27%.

In the case of `COC(=O)c1ccc(OCC(O)CN2CCC(C)CC2)cc1` (stereo not given), the RAM network inhibition was 4.68%.

Regarding `CCC(=O)Nc1ccc(C(=O)n2nc(C)cc2C)cc1`, the RAM network inhibition was -0.72%.

For `CC1CCc2nc3ccc(S(=O)(=O)N4CCC(C(=O)NC5CCCC5)CC4)cc3c(C(=O)O)c2C1` (stereo not given), the RAM network inhibition is 3.59%.

Take `COc1ccc(S(=O)(=O)N2CCC(C(=O)N3CCOCC3)CC2)cc1OC`: the RAM network inhibition was 2.43%.

On to `O=C(CCCCn1c(=O)[nH]c2ccccc2c1=O)NCCc1c[nH]c2ccccc12`, for which the RAM network inhibition is 4.06%.

Turning to `O=C1C(Cl)=C(NCC2CCCO2)C(=O)N1C1CCCCC1` (stereo not given), the RAM network inhibition was 5.88%.

For `Cc1cc2cc(CNC(=O)c3ccco3)ccc2n1C`, the RAM network inhibition was 6.42%.

`CCOC(=O)N1CCN(C(=O)CN(c2cc(Cl)ccc2OC)S(=O)(=O)c2ccccc2)CC1`: the RAM network inhibition was 2.07%.

Turning to `O=C(NCCSCc1ccco1)c1ccc(CN2CCOCC2)cc1`, the RAM network inhibition was 2.06%.

As to `CC(C)(C)NC(=O)CSc1nc(O)cc(=O)n1-c1ccccc1F`, the RAM network inhibition is 1.87%.

Regarding `Cc1sc2nc(CSc3nnc(Cc4cccs4)n3C3CCCCC3)[nH]c(=O)c2c1C`, the RAM network inhibition is 4.25%.

`COc1ccccc1C1NC(=O)NC(C)=C1C(=O)Nc1cccc(C)c1C` (stereo not given): the RAM network inhibition was -1.38%.

As to `CC(C)Sc1nnc(Cn2c(=O)sc3ccccc32)n1-c1ccccc1`, the RAM network inhibition was 5.84%.

As for `CCCCC(=O)Nc1ccc(Br)cc1C(=O)O`, the RAM network inhibition was -1.59%.

As to `c1csc(Cc2nc3ccccc3[nH]2)c1`, the RAM network inhibition is -0.01%.

Take `Cc1noc(NS(=O)(=O)c2ccc(N3Cc4ccccc4C3=O)cc2)c1C`: the RAM network inhibition was 5.3%.

In the case of `COCCNC(=O)c1cc2c(=O)n3cccc(C)c3nc2n1C`, the RAM network inhibition was 3.01%.

For `Cc1ccc(C)c(Cn2c(CN(C)Cc3ccccc3)nc3c2c(=O)n(C)c(=O)n3C)c1`, the RAM network inhibition is 2.51%.

Turning to `CCOc1ccccc1NC(=O)CSc1nnc(-c2ccccn2)n1Cc1ccco1`, the RAM network inhibition was 3.98%.

With `Cc1nnc(SCCn2c(N3CCCC(C)C3)nc3c2c(=O)n(C)c(=O)n3C)s1` (stereo not given), the RAM network inhibition was 1.84%.

On to `CC1Cc2nc(SCC(=O)Nc3ccc4c(c3)OCO4)n(CCc3ccccc3)c(=O)c2S1` (stereo not given), for which the RAM network inhibition is 7.17%.

As to `COc1ccccc1CNC(=O)c1cnc2ccccn2c1=O`, the RAM network inhibition was 2.45%.

On to `COc1ccccc1NC(=O)CSc1nnc(-c2ccco2)n1Cc1ccco1`, for which the RAM network inhibition is 1%.

Consider `COc1ccc(Cl)cc1S(=O)(=O)n1ccnc1C(C)C`, for which the RAM network inhibition was 2.15%.

For the compound `O=C(CNS(=O)(=O)c1cccs1)Nc1ccc2c(c1)OCCO2`, the RAM network inhibition was 0.67%.

In the case of `O=C(NCCCN1CCOCC1)c1ccco1`, the RAM network inhibition was 2.27%.

For `CCCCn1c(=NC(=O)c2cccnc2)c(C(=O)OCC)cc2c(=O)n3ccccc3nc21`, the RAM network inhibition is 7.68%.

In the case of `Cc1ccc2oc(=O)c3cnn(CC(=O)NCCN4CCOCC4)c3c2c1`, the RAM network inhibition is 5.06%.

Regarding `Cc1nc(CCNC(=O)COc2ccccc2)cs1`, the RAM network inhibition is 7.03%.

With `CC(C)(C)n1nc2c(c1NC(=O)c1ccc(Br)cc1)CS(=O)C2` (stereo not given), the RAM network inhibition was -0.53%.

Turning to `O=C(NCc1ccc(Cl)cc1)C1CCCN(S(=O)(=O)c2cnc[nH]2)C1` (stereo not given), the RAM network inhibition is 1.09%.

Regarding `CC1(C)CC(=O)C2=C(C1)OC(N)=C(C#N)C2c1ccc(OC(=O)N2CCOCC2)cc1` (stereo not given), the RAM network inhibition is 0.1%.

For the compound `CSc1nnc2n(-c3ccc(C)cc3)c(=O)c3c4c(sc3n12)COC(C(C)C)C4` (stereo not given), the RAM network inhibition is 7.91%.

`COCCN1C(=O)c2oc3ccccc3c(=O)c2C1c1ccc(O)c(OC)c1` (stereo not given): the RAM network inhibition is 8.37%.

Turning to `O=C1NC(=O)C(CC(=O)N(Cc2ccco2)C2(C(=O)NC3CCCCC3)CCCCC2)N1` (stereo not given), the RAM network inhibition was 2.23%.

In the case of `O=C(NCc1cccs1)C1CCCN1S(=O)(=O)c1ccccc1F` (stereo not given), the RAM network inhibition was 2.5%.

Regarding `CCOC(=O)N1CCC(N2C(=O)c3ccccc3C2Nc2cc(OC)c(OC)c(OC)c2)CC1` (stereo not given), the RAM network inhibition was 0.78%.

For `O=C(O)c1ccc(Cl)c2c1C1C=CCC1C(c1ccccn1)N2` (stereo not given), the RAM network inhibition is 1.25%.
